From PubChem
Sampled rows, rich in hits. Any-hit rate of the full collection: about 2.4%.
TLR4-MyD88 BLA: inhibitors of TLR4-MyD88 association in cells, primary screen, cell-based, HeLa CL3-4, BLA complementation, FRET ratio; HeLa CL3-4 TLR4/MyD88 BLA complementation; Toll-like receptor 4 (Homo sapiens) + Myeloid differentiation primary response protein …; hit rate 0.18% among 200,000; AID 861, 2007; inhibition, % at 8.4 µM; in the data active = inhibition above about 25%;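 also: 0% = vehicle and 100% = reference inhibitor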
Target sequence (O00206 whole entry, looked up): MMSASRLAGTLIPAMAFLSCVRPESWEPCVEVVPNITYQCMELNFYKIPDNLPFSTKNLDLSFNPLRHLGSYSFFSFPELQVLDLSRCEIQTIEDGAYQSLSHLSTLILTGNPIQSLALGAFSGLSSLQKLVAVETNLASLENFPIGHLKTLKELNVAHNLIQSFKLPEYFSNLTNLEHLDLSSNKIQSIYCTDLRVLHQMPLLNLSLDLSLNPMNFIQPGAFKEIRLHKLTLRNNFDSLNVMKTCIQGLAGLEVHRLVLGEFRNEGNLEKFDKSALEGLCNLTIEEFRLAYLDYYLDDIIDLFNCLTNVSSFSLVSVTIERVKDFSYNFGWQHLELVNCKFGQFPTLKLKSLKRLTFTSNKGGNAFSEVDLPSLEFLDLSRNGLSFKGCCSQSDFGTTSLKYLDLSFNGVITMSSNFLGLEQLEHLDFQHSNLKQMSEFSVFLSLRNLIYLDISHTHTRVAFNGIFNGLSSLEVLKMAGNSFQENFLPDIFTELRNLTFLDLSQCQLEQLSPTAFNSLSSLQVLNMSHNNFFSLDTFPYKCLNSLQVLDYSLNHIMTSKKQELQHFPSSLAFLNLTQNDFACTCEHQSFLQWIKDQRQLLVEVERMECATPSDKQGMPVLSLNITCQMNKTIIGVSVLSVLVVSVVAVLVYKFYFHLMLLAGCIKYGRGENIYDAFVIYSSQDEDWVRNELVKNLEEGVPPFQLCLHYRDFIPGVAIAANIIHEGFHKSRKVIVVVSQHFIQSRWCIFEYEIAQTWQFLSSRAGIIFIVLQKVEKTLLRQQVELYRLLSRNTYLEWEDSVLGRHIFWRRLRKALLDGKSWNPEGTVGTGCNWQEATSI
Target sequence (Q99836 whole entry, looked up): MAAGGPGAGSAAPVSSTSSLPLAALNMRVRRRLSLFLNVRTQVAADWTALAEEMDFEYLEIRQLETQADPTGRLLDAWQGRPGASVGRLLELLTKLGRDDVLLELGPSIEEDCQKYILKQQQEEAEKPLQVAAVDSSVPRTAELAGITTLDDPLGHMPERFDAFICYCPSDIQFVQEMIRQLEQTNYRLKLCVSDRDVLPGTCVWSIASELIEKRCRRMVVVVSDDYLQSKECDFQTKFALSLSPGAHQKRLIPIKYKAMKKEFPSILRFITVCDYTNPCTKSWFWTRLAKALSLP
NOD2 RIPK2 PPI: NOD2-RIPK2 binding disruptors in cells, primary screen, fluorescence, CHO cells, BLA complementation; Receptor-interacting serine/threonine-protein kinase 2 (Homo sapiens), O43353; CCF4 ratio; inhibition, % at 4.98 µM; hit rate 0.38% among 360,000; in the data active = inhibition above about 21%;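 also: 0% = vehicle only and 100% = reference blocker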
m5-HT2A agonist: mouse Htr2a agonists via beta-arrestin recruitment, primary screen, cell-based, luminescence; 5-hydroxytryptamine receptor 2A (Mus musculus), P35363; CHO-K1 mHTR2A beta-arrestin complementation; percent of 30 µM serotonin response; activation, % at 7.6 µM; hit rate 0.66% among 360,000; AID 624169, 2012;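 active = activation above a run cutoff, the mean activation of all tested compounds plus 3 SD, cut at about 14% in these data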;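 also: 0% = plate median of compound wells and 100% = 30 µM serotonin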
ABHD5 PLIN5 PPI: ABHD5-PLIN5 interaction inhibitors, primary screen, cell lysate, split luciferase complementation, luminescence; Perilipin-5 (Homo sapiens) + 1-acylglycerol-3-phosphate O-acyltransferase ABHD5 (Homo …; Split G. princeps luciferase complementation, 4 h; inhibition, % at 4 µM; hit rate 0.78% among 360,000; AID 602281, 2012;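 active = inhibition above the mean inhibition across every tested compound plus 3 SD, cut at about 22% in these data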;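 also: 0% = DMSO only wells and the 100% control is not disclosed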
TLR9-MyD88 block: inhibitors of TLR9-MyD88 association in cells, primary screen, cell-based, CHO, BLA complementation, fluorescence; CCF4 FRET ratio; hit rate 0.21% among 340,000; Toll-like receptor 9 (Homo sapiens) + Myeloid differentiation primary response protein …; inhibition, % at 4.98 µM;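 active = inhibition above the mean over all tested compounds plus 3 SD, cut at about 21% in these data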;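 also: 0% = DMSO only wells and 100% = clavulanate BLA inhibitor control wells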
CRFBP-R2 block: antagonists of CRF-BP/CRF-R2 complex, primary screen, cell-based, HEK293, calcium dye fluorescence, uHTS; hit rate 0.59% among 350,000; CRF-induced calcium fluorescence; inhibition, % at 11.8 µM;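 active = inhibition of the ligand-induced calcium signal above about 50% at the single tested concentration, limit read from the data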
MOR ag counter: OPRM1 agonists via beta-arrestin recruitment, confirmation, counter-screen for mouse HTR2A agonist project, cell-based, luminescence, single concentration | shares compounds with m5-HT2A agonist | U2OS OPRM1 beta-arrestin PathHunter; DMSO 0%, DAMGO 9.3 µM 100% | activation, % at 9.3 µM | hit rate 5.3% among 2,300 | AID 624380, 2012;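 active = mean activation above the mean of DMSO-only wells plus 3 SD, cut at about 0.5% in these data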
m5-HT2A ag conf: mouse HTR2A agonists, beta-arrestin recruitment, confirmation, cell-based, luminescence, CHO-K1 PathHunter, triplicate; shares compounds with m5-HT2A agonist; activation, % at 7.6 µM; AID 624381, 2012; hit rate 19% among 2,300; DMSO 0%, 30 µM serotonin 100%;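 active = mean activation across triplicates above the hit threshold derived in the original primary screen, cut at about 15% in these data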
Active calls of the source: *; / = no result given.

SMILES	TLR4-MyD88 BLA	NOD2 RIPK2 PPI	m5-HT2A agonist	ABHD5 PLIN5 PPI	TLR9-MyD88 block	CRFBP-R2 block	MOR ag counter	m5-HT2A ag conf
CC1(C)CC(=O)C(C(=O)c2ccccc2)C(=O)C1	-2	2	19*	0	3	3	0	-1
O=C(OC1CCCCC1=O)c1cc(S(=O)(=O)N2CCOCC2)ccc1F (stereo not given)	/	-15	15*	-2	-4	10	1.1*	6
O=C(/C=C/[C@H]1O[C@@H](n2ccc(=O)[nH]c2=O)[C@H](O)[C@@H]1O)NCCN1CCCCC1	/	-11	16*	5	/	/	-1	-3
O=C1NC(Cc2ccc(O)cc2)c2nc3ccc(F)cc3c(=O)n2-c2cc3ccccc3cc21 (stereo not given)	/	0	-5	-3	-2	0	/	/
Nc1ccc(S(=O)(=O)Nc2nc(-c3ccccc3)cc(-c3ccccc3O)n2)cc1	/	4	-5	-12	-4	-26	/	/
O=S(=O)(c1ccc(OCC(O)CN2CCN(c3ccccc3)CC2)cc1)N1CCOCC1 (stereo not given)	-5	-7	18*	2	-6	-16	-1	83*
O=C1N(CN2CCN(c3cccc(Cl)c3)CC2)c2ccccc2C12OCCCO2	-3	3	18*	-3	6	-3	-1	8
Cc1cccc(N2CCN(C(=O)c3cc4ccccc4oc3=O)CC2)c1C	-7	-8	16*	-2	4	-48	0	-5
O=C1CC(c2ccc(O)cc2)Oc2cc(O)cc(O)c21 (stereo not given)	2	-5	-5	-6	-2	14	/	/
CCOC(=O)C(NC(=O)c1cccc(Cl)c1)(Nc1sc2c(c1C(N)=O)CCC2)C(F)(F)F (stereo not given)	0	-9	3	-3	3	-2	/	/
CCc1cc(=O)oc2cc(C)cc(O)c12	5	-5	3	11	2	14	/	/
O=C(N/N=C/C=C/c1ccco1)c1cccc([N+](=O)[O-])c1	1	-7	-1	13	-5	30	/	/
CSc1ccc(NC(=O)N2CCN(c3nc4ccccc4s3)CC2)cc1	-6	3	18*	-1	8	1	0.5*	1
NC[C@@H]1O[C@H](C23CC4CC(CC(C4)C2)C3)Cc2c1ccc(O)c2O	/	-3	26*	0	-1	-14	0	100*
CC1CCCN(C(=O)CSCC(=O)Nc2nc(-c3cccs3)cs2)C1 (stereo not given)	-2	9	15*	8	-10	-1	-1	3
CN=c1scc(-c2cccs2)n1/N=C/c1ccc(O)c(O)c1O	2	8	2	-13	0	-65	/	/
CCCCN(C)c1c(C)nc2ccc(C(=O)NCc3ccc4c(c3)OCO4)cn12	/	-9	-4	-1	/	/	/	/
O=C(CN1C(=O)COc2ccccc21)NCCCN1CCN(c2ccccc2F)CC1	/	-8	-2	16	7	8	/	/
COc1ccc(NC(=O)CSc2nnc3n2CCCCC3)cc1OC	/	-6	10	-6	-2	-5	/	/
Cc1cc(C)nc(SCC(=O)Nc2ccc(S(=O)(=O)Nc3ncccn3)cc2)n1	-8	2	19*	-4	-5	26	-1	-4
COc1ccccc1NC(=O)COC(=O)Cc1c[nH]c2ccccc12	-2	0	15*	0	-2	8	-1	-5
CC(C)(C)C(=O)N(Cc1nc2ccccc2c(=O)[nH]1)Cc1cccs1	-5	-9	15*	7	0	-4	-1	-6
